Experimental data: PubChem BioAssay (Tox21)
Unmarked numbers belong to inactive results. Calls come from the whole dose curve; as a rule, active = well fitted inhibition curve with a large enough effect in the repeat runs (not every such curve was filed as active); inconclusive = weak or mixed curves; inactive = flat fitted curve, though single readings scatter.

target: Thyrotropin-releasing hormone receptor (Homo sapiens) (UniProt P34981); assay: qHTS assay to identify small molecule antagonists of the thyrotropin-releasing hormone receptor (TRHR) signaling pathway (AID 1346877); conditions: TRHR-HEK293, TRH-induced calcium fluorescence, antagonist mode; series mostly up to 51.3 µM; activity, negative = inhibition: at the top concentration
In short: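 Overnight-plated (18 h, 37 °C) HEK293 cells expressing TRHR were dye-loaded 2 h, treated with compound, then stimulated with TRH at 1 nM final. Fluorescence intensity was captured every second for 3 min.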
% is set by controls: 0 for no effect and ±100 for the full control effect.

Sequence of Thyrotropin-releasing hormone receptor (Homo sapiens) (P34981 whole entry, looked up): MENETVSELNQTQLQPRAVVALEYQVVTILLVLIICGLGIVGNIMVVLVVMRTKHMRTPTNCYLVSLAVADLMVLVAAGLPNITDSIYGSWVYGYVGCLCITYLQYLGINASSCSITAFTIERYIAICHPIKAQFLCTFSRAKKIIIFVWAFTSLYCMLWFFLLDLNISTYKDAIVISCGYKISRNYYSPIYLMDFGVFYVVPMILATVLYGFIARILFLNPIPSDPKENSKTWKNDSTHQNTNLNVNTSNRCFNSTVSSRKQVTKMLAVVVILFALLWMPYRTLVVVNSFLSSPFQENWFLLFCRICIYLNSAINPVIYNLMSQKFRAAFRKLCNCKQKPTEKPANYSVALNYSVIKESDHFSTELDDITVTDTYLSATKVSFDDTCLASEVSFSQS

SMILES | activity, negative = inhibition
CC(CCc1ccc2c(c1)OCO2)NN (centres undefined) | -8.28% [at 23.6 µM]
CC(C)c1nnc2ccc(-c3ocnc3-c3cc(F)ccc3F)cn12 | 4.71%
OC/C(Br)=C(\Br)CO | 0.962%
CC1(C)C(=O)N(Br)C(=O)N1Cl | -1.31%
CCC(C(=O)OCCOCCN(CC)CC)c1ccccc1 (centres undefined) | 0.602% [at 23.6 µM]
O=C(O)c1cccc(O)c1 | 1.36%
O=C(O)c1ccc(CO)o1 | 0.519%
CCCCCCOC(=O)C(C)C | 2.88%
CCCCCCCCCCCC[N+](C)(C)CCCS(=O)(=O)[O-] | -3.87%
Cc1cc(O)c2c(O)c3c(O)cccc3cc2c1 | 2.41% [at 23.6 µM]
Cn1c(=O)c2c(ncn2CC(=O)O)n(C)c1=O | 0.198% [at 23.6 µM]
CC#N | 4.18%
CO[C@H]1O[C@H](CO)[C@@H](O)[C@H](O)[C@H]1O | -4.24%
CCOC(=O)C(C)Oc1ccc(Oc2nc3ccc(Cl)cc3o2)cc1 (centres undefined) | -4.7%
CC1CN(c2cc3c(cc2F)c(=O)c(C(=O)O)cn3-c2ccc(F)cc2F)CCN1 (centres undefined) | 2.02% [at 4.65 µM]
COC(OC)(C(=O)c1ccccc1)c1ccccc1 | 4.05%
O=c1[nH]c2ccc(S(=O)CCN3CCC(Cc4ccc(F)cc4)CC3)cc2o1 (centres undefined) | -6.63%
CCOCCn1c(C2CCN(CCc3ccc(C(C)(C)C(=O)O)cc3)CC2)nc2ccccc21 | 1.72% [at 23.6 µM]
CN1CCN(c2c(F)cc3c(=O)c(C(=O)O)cn4c3c2OCN4C)CC1 | 2.89% [at 10.5 µM]
CCC(C)=O | 2.4%
O=S(=O)(c1ccccc1)c1ccc(Cl)cc1 | 2.5%
O=C(CCC1CCN(Cc2ccccc2)CC1)c1ccc2c(c1)NCCCC2 | -0.852% [at 23.6 µM]
CCc1nn(CCCN2CCN(c3cccc(Cl)c3)CC2)c(=O)n1CCOc1ccccc1 | -12.5% [at 23.6 µM]
C[Si](NC1CCCCC1)(NC1CCCCC1)NC1CCCCC1 | 4.26%
CC(C)(C)C(=O)C(Oc1ccc(Cl)cc1)n1ccnc1 (centres undefined) | -6.55% [at 23.6 µM]
CN(C)C(=O)Nc1ccc(Oc2ccc(Cl)cc2)cc1 | -2.37%
Nc1nc(Cl)nc2c1ncn2[C@@H]1O[C@H](CO)[C@@H](O)[C@@H]1F | 0.0912% [at 23.6 µM]
CC(=O)OCC(=O)[C@H]1CC[C@H]2[C@@H]3CCC4=CC(=O)CC[C@]4(C)[C@H]3CC[C@]12C | -7.92% [at 23.6 µM]
Cc1cc(OI)c(C(C)C)cc1-c1cc(C(C)C)c(OI)cc1C | 4.8% [at 23.6 µM]
